This is part of a sample that, as a whole, favours compounds with a hit. Of some 79,000 tested, about 15% had one in any assay. Unmarked numbers belong to inactive results. Activity calls are given as the source filed them. Cut-off read from the data, not from the text of the source: active = growth inhibition above about 70%; inactive = the rest.
What was measured:
[1] = NCI Yeast Anticancer Drug Screen. Data for the rad50 strain (AID 155);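 note: 0% = growth of vehicle-only cultures of the same strain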; details: S. cerevisiae rad50 strain growth inhibition, stronger effect = higher value
Summary of the method: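 Cells are treated with compound, grown, and their growth is then scored against vehicle-only cultures of the same repair-deficient yeast strain.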

[2] = NCI Yeast Anticancer Drug Screen. Data for the mec2-1 strain (AID 157); details: S. cerevisiae mec2-1 strain, stronger effect = higher value
Summary of the method: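 mec2-1 yeast strain, carrying an alteration in DNA damage repair or cell cycle control, was exposed to compounds; growth inhibition was measured relative to vehicle-treated controls.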

[3] = NCI Yeast Anticancer Drug Screen. Data for the sgs1 mgt1 strain (AID 161);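 note: 0% = growth of cultures given vehicle only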; details: S. cerevisiae sgs1 mgt1 strain, stronger effect = higher value
Summary of the method: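 This yeast growth screen uses a strain with defined DNA-repair lesions; compound-treated growth is compared with vehicle-treated growth.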

[4] = NCI Yeast Anticancer Drug Screen. Data for the cln2 rad14 strain (AID 165);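 note: 0% = growth equal to vehicle treated cultures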; details: S. cerevisiae cln2 rad14 strain, stronger effect = higher value
Summary of the method: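 Yeast carrying cln2 and rad14 alterations (cell cycle control and DNA damage repair) were exposed to compounds. Growth inhibition was measured against vehicle-treated controls.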

[5] = NCI Yeast Anticancer Drug Screen. Data for the bub3 strain (AID 167); details: S. cerevisiae bub3 mutant strain, stronger effect = higher value
Summary of the method: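 Part of a panel of yeast mutants defective in DNA damage repair or cell cycle regulation. Each strain is grown with compound, and inhibition is calculated relative to solvent-treated cultures.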

[6] = NCI Yeast Anticancer Drug Screen. Data for the mlh1 rad18 strain (AID 175); details: S. cerevisiae mlh1 rad18 strain growth inhibition, stronger effect = higher value
Summary of the method: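 Growth inhibition of the yeast strain was measured after compound exposure and expressed relative to vehicle-treated controls. The strain carries defined defects in DNA damage repair.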

[7] = at 5.0 µM (retest, dose inferred, filed as 0.5)
[8] = at 50.0 µM (retest, dose inferred, filed as 5.0)

| SMILES | growth inhibition [1, 7] | growth inhibition [1, 8] | growth inhibition ([1]; at 50.0 µM) | growth inhibition [2, 7] | growth inhibition [2, 8] | growth inhibition ([2]; at 50.0 µM) | growth inhibition [3, 7] | growth inhibition [3, 8] | growth inhibition ([3]; at 50.0 µM) | growth inhibition [4, 7] | growth inhibition [4, 8] | growth inhibition ([4]; at 50.0 µM) | growth inhibition [5, 7] | growth inhibition [5, 8] | growth inhibition ([5]; at 50.0 µM) | growth inhibition [6, 7] | growth inhibition [6, 8] | growth inhibition ([6]; at 50.0 µM) |
| --- | --- | --- | --- | --- | --- | --- | --- | --- | --- | --- | --- | --- | --- | --- | --- | --- | --- | --- |
| CCCCCCc1cc(C(=O)N/N=C\c2cccc([N+](=O)[O-])c2)c2ccccc2n1 | 0% | -7% | -40.9% | -1% | -2% | -9.2% | 2% | 7% | -19.9% | -5% | -17% | 41% | 0% | 5% | 1.45% | 0% | -7% | -9.4% |
| COC(=O)CCCCC(=O)N(C(C)C)C(C)C | 4% | -10% | -8.6% | -5% | -1% | -14.4% | -11% | -11% | -19.8% | -2% | 11% | 76.3% (active) | 2% | 4% | -3.5% | 5% | -5% | 19.1% |
| O=C(CBr)C1(Br)CCN(Cc2ccccc2)CC1 | 19% | 99% (active) | 99.3% (active) | 17% | 99% (active) | 99.8% (active) | 22% | 99% (active) | 99.6% (active) | 8% | 99% (active) | 97.6% (active) | 6% | 99% (active) | 99.5% (active) | 30% | 99% (active) | 99.6% (active) |
| CCCCCCC/C=C/C(=O)OC1C(OC2C(OC(CCCCCCC)CC(=O)OC(CCCCCCC)CC(=O)O)OC(C)C(O)C2O)OC(C)C(O)C1O (configuration not stated) | -18% | 70% (active) | 91.5% (active) | -37% | 57% | 81.8% (active) | -27% | 62% | 92.7% (active) | -40% | 68% | 90.1% (active) | -42% | 94% (active) | 90% (active) | -34% | 95% (active) | 89.5% (active) |
| CCCCCC1OC1CC1OC1CCCCCCCC(=O)OC (configuration not stated) | -2% | 1% | 36.5% | -1% | -2% | 18.8% | -4% | 4% | 40.4% | -4% | -8% | -27.4% | -1% | -7% | 50.1% | 4% | 1% | 59% |
| COc1ccc(C=O)cc1C[P+](c1ccccc1)(c1ccccc1)c1ccccc1 | 46% | 97% (active) | 98% (active) | 38% | 99% (active) | 97.6% (active) | 51% | 99% (active) | 98.4% (active) | 13% | 94% (active) | 98.3% (active) | 54% | 98% (active) | 97.5% (active) | 39% | 94% (active) | 97.9% (active) |
| NC(=O)NNC(=O)NNC(N)=O | -4% | 9% | 0.95% | -2% | 1% | -4.8% | 3% | 4% | -20.2% | -1% | 3% | 70.8% (active) | -4% | -8% | -3.5% | -3% | 9% | -3.85% |
| COc1cc(C2OC(=O)c3ccccc3S2)ccc1O (configuration not stated) | 8% | 92% (active) | 98.7% (active) | 12% | 98% (active) | 98.6% (active) | -4% | 74% (active) | 71.6% (active) | 7% | 76% (active) | 96% (active) | 5% | 84% (active) | 95.5% (active) | 13% | 98% (active) | 99.5% (active) |
| O=C1C=CC(=NN=C(c2ccccc2)c2ccccc2)C=C1 | -27% | -1% | 55% | -16% | -21% | 54.5% | -21% | -10% | 38.1% | -27% | -17% | 44% | -14% | -22% | 63.9% | -38% | -2% | 53% |
| Oc1ccc(Cl)cc1-c1ccccc1 | -1% | 86% (active) | 94.1% (active) | -15% | 83% (active) | 97% (active) | -13% | 76% (active) | 90.2% (active) | -48% | 68% | 74.2% (active) | 1% | 68% | 94.7% (active) | 11% | 91% (active) | 91.7% (active) |
| C[n+]1c(/C=C/c2ccc(Cl)cc2)sc2ccccc21 | -4% | 36% | 60.5% | -6% | 51% | 51.9% | -11% | 36% | 73% (active) | 1% | 28% | 75.2% (active) | -12% | 34% | 29.6% | 11% | 50% | 78.8% (active) |
| C/C(=N/NC(=S)N1CCCC1)c1cccc(/C(C)=N\NC(=S)N2CCCC2)n1 | 11% | 12% | 15.2% | 13% | 28% | -14.9% | -17% | -4% | -6.45% | 1% | -4% | -3.15% | -3% | 5% | -8.05% | 17% | 18% | 1.65% |
| O=C(O)c1cc(-c2ccc3c(c2)Nc2ccccc2S3)nc2ccc(F)cc12 | 16% | 98% (active) | 99% (active) | -40% | 98% (active) | 99.1% (active) | 12% | 99% (active) | 98.8% (active) | 22% | 97% (active) | 98.7% (active) | 33% | 97% (active) | 98% (active) | 18% | 96% (active) | 98.7% (active) |
| Sc1ccccc1C1N(Cc2ccc(Cl)cc2)CCCN1Cc1ccc(Cl)cc1 | 98% (active) | 42% | 79.2% (active) | 100% (active) | 69% | 55.6% | 99% (active) | 84% (active) | 86.8% (active) | 99% (active) | 39% | 64% | 99% (active) | 63% | 81.8% (active) | 99% (active) | 73% (active) | 79.6% (active) |
| CCC(CC=C(C)C)(CC=C(C)C)c1ccncc1 (tested in a mixture with another compound) | -7% | 84% (active) | 97.8% (active) | -8% | 76% (active) | 99% (active) | 1% | 80% (active) | 98.9% (active) | -5% | 50% | 70.5% (active) | 1% | 76% (active) | 93.2% (active) | -4% | 74% (active) | 96.2% (active) |
| ONC(=Nc1cccc2ccccc12)C(=Nc1cccc2ccccc12)NO | 9% | 65% | 33.9% | -8% | 97% (active) | 23.3% | 8% | 46% | 13.4% | -16% | 73% (active) | -41.9% | 10% | 97% (active) | 47.5% | -9% | 91% (active) | 57.6% |
| O=C(O)/C(=C/c1ccccc1)c1ccccc1.[Ag] | 99% (active) | 99% (active) | 99.4% (active) | 100% (active) | 99% (active) | 94.5% (active) | 100% (active) | 100% (active) | 99.3% (active) | -14% | 99% (active) | 78.8% (active) | 100% (active) | 98% (active) | 93.7% (active) | 99% (active) | 99% (active) | 99.4% (active) |
| CC(=O)/C(=C/n1c(=S)[nH]c2ccc([N+](=O)[O-])cc21)C(=O)Nc1ccc(Cl)cc1 | 1% | -1% | 10.9% | -9% | 2% | 6.75% | 0% | -5% | 16.7% | -21% | -17% | 46.4% | -4% | -2% | 15.6% | 1% | -2% | 22.3% |
| COc1cc(N=Nc2ccccc2)cc(/C=N/NC(N)=S)c1O | -2% | 46% | 73.8% (active) | 3% | 59% | 67.2% | 9% | 85% (active) | 88.8% (active) | -9% | 37% | 78.8% (active) | 1% | 61% | 58.3% | 4% | 73% (active) | 90.8% (active) |
